Experimental data: PubChem BioAssay AID493191 (Broad Institute, 2011)
The campaign covered roughly 1,300 compounds. About 330 (25%) were called active. How the calls were made is not given here. Only a sample is shown. Measured potencies and affinities stand elsewhere.

Experiment: growth inhibition of MALME3 cells – cell-based, CellTiter-Glo, cherry-picked, orthogonal assay for MITF inhibitor project, dose response (AID 493191)
Conditions: MALME3 melanoma viability, CellTiter-Glo luminescence, 24 h; series mostly up to 35 µM
For `Cc1ccccc1NCc1nc2ccccc2n1C`, the outcome was “inactive”.
For `O=C(c1cc2ccccc2oc1=O)N1CCN(c2ncccn2)CC1`, the outcome was “inactive”.
With `N#C/C(=C\c1ccc(OCc2ccc(C(=O)O)cc2)cc1)C(=O)N1CCOCC1` the outcome was “inactive”.
In the case of `N#Cc1nc(/C=C/c2ccccc2)oc1NCCCN1CCOCC1`, the outcome was “inactive”.
For `CCN1CCN(c2ccc(Nc3ccnc4ccccc34)cc2)CC1`, the outcome was “inactive”.
For `CCn1c(C)cc(C(=O)CN2C(=O)c3ccccc3S2(=O)=O)c1C`, the outcome was “inactive”.
In the case of `Cc1ccc(SCc2cn3cc(Cl)ccc3n2)cc1`, the outcome was “inactive”.
For `Cc1ccc(-c2c[n+](Cc3cccc(Cl)c3)c3n2CCC3)cc1`, the outcome was “inactive”.
With `CCN(CC(=O)Nc1ccc2c(c1)OCCO2)C(=O)c1ccc([N+](=O)[O-])s1` the outcome was “inactive”.
For `CC(OC(=O)c1ccc([N+](=O)[O-])s1)C(=O)NC1CCCCC1C` (stereo not given), the outcome was “inactive”.
In the case of `O=[N+]([O-])c1ccc(/C=N/n2c(CO)nc3ccccc32)s1`, the outcome was “inactive”.
For `CCOC(=O)Cn1c(=NC(=O)c2ccc([N+](=O)[O-])s2)sc2ccccc21`, the outcome was “inactive”.
In the case of `Nc1nc2ccccc2n1/N=C/c1ccc(-c2ccccc2)o1`, the outcome was “inactive”.
For `C=CCn1c(C)cc(C(=O)CN2C(=O)c3ccccc3S2(=O)=O)c1C`, the outcome was “inactive”.
With `Cn1c(/C=C/c2cccc([N+](=O)[O-])c2)c([N+](=O)[O-])c(=O)n(C)c1=O` the outcome was “inactive”.
For `Nc1ccc(-c2cc3ccccc3c(=O)o2)cc1`, the outcome was “inactive”.
With `Cn1c(COc2ccccc2Br)nc2ccccc21` the outcome was “inactive”.
For `O=C(CN1CCCCC1)Nc1scc2c1c(=O)oc1ccccc12`, the outcome was “inactive”.
With `CCc1ccc(-c2cc(C(=O)Nn3cnnc3)c3ccccc3n2)cc1` the outcome was “inactive”.
With `O=C(Nc1ccccc1N1CCOCC1)c1ccc([N+](=O)[O-])o1` the outcome was “inactive”.
For `Cc1cn(CCC(=O)Nc2ccccc2N2CCOCC2)c2ccccc12`, the outcome was “inactive”.
For `FC(F)(F)Oc1ccc(-c2cn3cccnc3n2)cc1`, the outcome was “inactive”.
For `CCN(CCO)c1ccc(N=Nc2cc(C)[nH]n2)cc1`, the outcome was “inactive”.
With `COc1cc(/C=C/C(=O)c2ccc3c(c2)OCCO3)cc(Br)c1OCC(=O)N(C)C` the outcome was “inactive”.
In the case of `COCc1cc(C)nc2sc(C(=O)Nc3ccc(OC)cc3)c(N)c12`, the outcome was “inactive”.
For `Cc1cc(C)c2nc(N3CCC(C(=O)NCCCN4CC(C)CC(C)C4)CC3)sc2c1` (stereo not given), the outcome was “inactive”.
In the case of `Cc1ccccc1-c1nc(CN2CCC(C(=O)NCCCN3CCCC(C)C3)CC2)c(C)o1` (stereo not given), the outcome was “inactive”.
For `COc1cc(-c2nnc(-c3ccco3)o2)ccc1OCc1ccccc1`, the outcome was “inactive”.
With `COc1ccc(-c2nc(-c3ccccc3OC)no2)cc1OC` the outcome was “inactive”.
In the case of `COc1ccc(-c2nc3n(c2C)Cc2ccccc2-3)cc1`, the outcome was “inactive”.
With `Cn1nnnc1Sc1ncnc2scc(-c3ccc[nH]3)c12` the outcome was “inactive”.
With `S=c1[nH]nc(-c2ccco2)n1/N=C/C(Cl)=C/c1ccccc1` the outcome was “inactive”.
In the case of `O=C(Nc1ccccc1Cl)c1cc(=O)c2ccccc2o1`, the outcome was “inactive”.
For `O=C(Nc1ccc(-c2nc3ncccc3o2)cc1)c1ccc([N+](=O)[O-])o1`, the outcome was “inactive”.
For `Oc1cc(NCc2cccnc2)ccc1-c1nc2ccccc2o1`, the outcome was “inactive”.
In the case of `Cc1ccc2nc(-c3cccnc3)oc2c1`, the outcome was “inactive”.
With `CC(=NNC(=S)N1CCN(c2ccccn2)CC1)c1nccs1` the outcome was “inactive”.
For `Oc1c(Cl)cc(Cl)cc1/C=N/Nc1ncc(Br)cn1`, the outcome was “inactive”.
For `CC(C)(C)C1CCC(OC(=O)CN2CCCCC2)CC1` (stereo not given), the outcome was “inactive”.
For `Cc1ccc(NC(=O)Nc2ccccc2)nc1`, the outcome was “inactive”.
With `COc1cc(C2C(C#N)=C(N)Oc3cc(N(C)C)ccc32)cc2c1OCO2` (stereo not given) the outcome was “inactive”.
In the case of `Cc1ccc(/C=c2/sc3n(c2=O)CCCN=3)o1`, the outcome was “inactive”.
For `O=C(Cn1cc(/C=C\[N+](=O)[O-])c2ccccc21)Nc1ccccc1`, the outcome was “inactive”.
In the case of `Cc1cc(/C=C2\Sc3ccccc3N2C)cc(C)[n+]1CC1CCCO1` (stereo not given), the outcome was “inactive”.
In the case of `O=C(O)c1cccc(COc2ccccc2Cl)c1`, the outcome was “inactive”.
In the case of `COc1cc(C(=O)N/N=C(\c2ccccc2)c2ccccn2)cc(OC)c1OC`, the outcome was “inactive”.
For `Cc1ccc2c(c1)COc1c3ccc(C(=O)O)cc3nn1-2`, the outcome was “inactive”.
With `COc1cc(/C=N/NS(=O)(=O)c2ccc(C)cc2)ccc1OCc1cccc(C(=O)O)c1` the outcome was “inactive”.
For `CCOc1cc(/C=N/Nc2cccc(C(=O)O)c2)ccc1OC(=O)c1ccccc1`, the outcome was “inactive”.
With `CCOc1cc(/C=C2/NC(=S)NC2=O)ccc1OCc1ccc([N+](=O)[O-])cc1` the outcome was “inactive”.
With `COc1cc(/C=N/NS(=O)(=O)c2ccc3ccccc3c2)ccc1OCc1ccc(C(=O)O)cc1` the outcome was “inactive”.
For `Cc1cc(/C(N)=N/OC(=O)c2ccc(Cl)cc2)no1`, the outcome was “inactive”.
In the case of `CCCCN=C(C)c1c(O)c2ccccc2oc1=O`, the outcome was “inactive”.
For `CC(C)(C)c1ccc(/C=N/Nc2ccc(C(=O)O)cc2)cc1`, the outcome was “inactive”.
With `Cc1ccc(/C=N/Nc2ccc(C(=O)O)cc2)s1` the outcome was “inactive”.
With `Cc1csc(NC(=O)Cc2c(F)cccc2Cl)n1` the outcome was “inactive”.
For `Cc1cc(C)n(CCC(=O)N/N=C/c2c(O)ccc3ccccc23)n1`, the outcome was “inactive”.
With `Cc1ccc(-n2[nH]c(=O)c(-c3ccccn3)c2C)cc1` the outcome was “inactive”.
In the case of `Cc1cccc(N(O)C(=O)Nc2cccc(Cl)c2)c1`, the outcome was “inactive”.
In the case of `COc1ccc(NCc2nc3ccccc3n2C)cc1`, the outcome was “inactive”.
For `Cn1c(COc2ccccc2)nc2ccccc21`, the outcome was “inactive”.
In the case of `CCOC(=O)/C=c1\s/c(=C\c2ccc3cc(OC)ccc3c2)c(=O)n1CC(=O)NCC1CCCO1` (stereo not given), the outcome was “inactive”.
In the case of `O=C(COC(=O)CCN1C(=O)/C(=C\C=C\c2ccccc2)SC1=S)Nc1cc(F)ccc1F`, the outcome was “inactive”.
With `O=C(Nc1ccccn1)c1ccc(Br)s1` the outcome was “inactive”.
For `N=c1n(CC(=O)c2ccc(Br)cc2)c2ccccc2n1Cc1ccccc1`, the outcome was “inactive”.
For `O=C(CCl)N1c2ccccc2SCC1c1ccccc1` (stereo not given), the outcome was “inactive”.
In the case of `COc1ccc(COC(=O)c2n[nH]c3ccccc23)cc1F`, the outcome was “inactive”.
With `CC(=O)N(\C=C/C=C/C=C1\Sc2ccccc2C1=O)c1ccccc1` the outcome was “inactive”.
For `Nc1c(-c2ccc(Cl)cc2)nnn1-c1ccccc1`, the outcome was “inactive”.
In the case of `CCSc1nc2c(cnn2-c2ccccc2)c(=O)n1N`, the outcome was “inactive”.
With `COc1cc2c(cc1OC)C(SC)=NC1(CCCC1)C2` the outcome was “inactive”.
With `CN(C)c1ccc(/C=C(\C#N)c2ccccn2)cc1` the outcome was “inactive”.
For `Cc1ccccc1Cn1c(=N)n(CC(=O)c2ccc([N+](=O)[O-])cc2)c2ccccc21`, the outcome was “inactive”.
For `O=C(/C=C/NNC(=O)c1ccccc1)c1ccc([N+](=O)[O-])cc1`, the outcome was “inactive”.
For `N=c1n(CC(=O)c2ccc([N+](=O)[O-])cc2)c2ccccc2n1Cc1ccccc1Cl`, the outcome was “inactive”.
For `Cc1ccccc1C(=O)O/N=C(\N)c1ccc([N+](=O)[O-])cc1`, the outcome was “inactive”.
With `O=C(C[n+]1cccc2ccccc21)c1ccc([N+](=O)[O-])cc1` the outcome was “inactive”.
With `CCN1CCN(/C=N/c2nc3c(s2)CCCC3)CC1` the outcome was “inactive”.
In the case of `CC(Oc1cccc(Br)c1)C(=O)NNC(=O)c1ccccn1` (stereo not given), the outcome was “inactive”.
In the case of `Cc1cnn(C(=S)NCCc2ccccc2)c1`, the outcome was “inactive”.
For `O=C(Cn1cnc2c(oc3ccccc32)c1=O)c1ccccc1`, the outcome was “inactive”.
In the case of `CCCCOC(=O)c1[nH]c(C)c(C(=O)OC)c1C`, the outcome was “inactive”.
In the case of `CCOC(=O)c1c(NC(C)=O)sc2c(OCC(O)CNC(C)(C)C)c(Br)ccc12` (stereo not given), the outcome was “inactive”.
For `CC(/C=N/NC(=O)c1cc(-c2ccncc2)nc2ccccc12)=C\c1ccco1`, the outcome was “inactive”.
For `O=C(CCC1CCCN(C(=O)c2cc3ccccc3o2)C1)NCc1ccc(F)c(F)c1` (stereo not given), the outcome was “inactive”.
For `COC(=O)[C@@H](C)NC(=O)c1ccc2oc(CCc3ccccc3)nc2c1`, the outcome was “inactive”.
In the case of `COC(=O)[C@@H]1C[C@]2(OC(=O)c3ccccc3)C=CC(=O)C[C@@H]2N1C(=O)OCc1ccccc1`, the outcome was “inactive”.
With `O=C1CN(c2ccccc2)C(=S)N1C(=O)c1ccccc1` the outcome was “inactive”.
In the case of `COC(=O)c1ccc(-n2c(C)cc(C(=O)CCl)c2C)cc1`, the outcome was “inactive”.
In the case of `Cc1cc(C(=O)CCl)c(C)n1CCc1ccc(F)cc1`, the outcome was “inactive”.
For `Cc1cc(C(=O)COc2cccnc2[N+](=O)[O-])c(C)n1-c1ccccc1`, the outcome was “inactive”.
With `Cc1cc(-n2c(C)cc(C(=O)CCl)c2C)no1` the outcome was “inactive”.
In the case of `COc1ccc2oc3ccc(OC)cc3c(=O)c2c1`, the outcome was “inactive”.
In the case of `CC(C)(C)c1ccc(-c2noc(CCC(=O)NCC3CCCO3)n2)cc1` (stereo not given), the outcome was “inactive”.
For `Cc1cc(NCCCn2ccnc2)n2ncc(-c3ccccc3)c2n1`, the outcome was “inactive”.
With `O=C(NCc1ccco1)c1ccc(COCC(F)(F)F)cc1` the outcome was “inactive”.
With `COc1ccc(S(=O)(=O)Nc2ccc(O)c3ccccc23)cc1` the outcome was “inactive”.
For `O=[N+]([O-])c1ccccc1OCCOc1ccccc1[N+](=O)[O-]`, the outcome was “inactive”.
With `CCOC(=O)CSC1=NC(=O)/C(=C\c2ccc(OC(C)=O)cc2)S1` the outcome was “inactive”.
For `CCOC(=O)CSc1nc2cc(OCC)ccc2cc1C#N`, the outcome was “inactive”.
In the case of `CCOc1ccc(/C=C2\SC(=S)N(CCC(=O)O)C2=O)cc1`, the outcome was “inactive”.
For `CCOC(=O)c1sc(NC(=O)Nc2ccc(Cl)cc2)nc1C`, the outcome was “inactive”.
For `COc1ccc(CNC(=O)CN2C(=O)C3C4C=CC(C4)C3C2=O)cc1` (stereo not given), the outcome was “inactive”.
For `CC(C)(C)c1ccc(-c2cc(N)n[nH]2)cc1`, the outcome was “inactive”.
For `COCCn1c(C)cc(C(=O)CSc2nnc(C)s2)c1C`, the outcome was “inactive”.
With `O=C(CCl)N1c2ccccc2CCc2ccccc21` the outcome was “inactive”.
For `COc1ccc(CCC(=O)N2CCc3ccccc32)cc1`, the outcome was “inactive”.
With `CC(=O)c1sc(N/N=C\c2ccc(N(C)C)cc2)nc1C` the outcome was “inactive”.
With `COc1cccc(C(=O)Nc2ccc3c(cc2=O)[C@@H](NC(C)=O)CCc2cc(OC)c(OC)c(OC)c2-3)c1` the outcome was “inactive”.
In the case of `O=C1c2ccccc2C(=O)N1CCOc1ccccc1`, the outcome was “inactive”.
In the case of `Cc1nc2ccccn2c1C(=O)/C=C/c1cccc([N+](=O)[O-])c1`, the outcome was “inactive”.
In the case of `O=C(/C=C/c1cccc([N+](=O)[O-])c1)n1cnc2ccccc21`, the outcome was “inactive”.
For `CCOC(=O)C(=Cc1ccc(-n2ccnc2)cc1)C(=O)OCC`, the outcome was “inactive”.
For `Cc1ccc(-n2ncc3c(SCC(N)=O)ncnc32)cc1C`, the outcome was “inactive”.
For `CC(=O)c1ccc(Sc2nnnn2-c2ccccc2)c([N+](=O)[O-])c1`, the outcome was “inactive”.
